Screening results as filed in PubChem.
PLK1 PBD inh – blocks phosphopeptide binding to human PLK1 polo-box domain. AID 720504. Potency, µM, for the others: max response, negative = inhibition, usual class: inhibitors. Plk1 PBD binding of FITC phosphopeptide, fluorescence polarization. hit rate 2.8% among 360,000; also: potency is read from the fitted curve at half-maximal effect; series mostly up to about 57 µM; % is scaled to controls: 0 for no effect and ±100 for the full control effect; nearly all actives have a fitted effect of over 65% in size
uPA surface inh – cell surface uPA generation inhibition. cell surface uPA generation assay, qHTS. Potency, µM (top dose mostly 38.3 µM), inactives show at the highest dose activity change, negative = inhibition, most hits filed as inhibitors. hit rate 0.31% among 330,000. AID 540303; active = well fitted inhibition curve with a large enough effect; inconclusive = small, poorly fitted or top-dose-only effect; inactive = no such curve, though single readings can be large or run the other way; tested in mouse RAW 264.7 cells; also: potency is read from the fitted curve at half-maximal effect; % is scaled to controls: 0 for no effect and ±100 for the full control effect; nearly all actives have a fitted effect of over 55% in size
VDR inhibitor – vitamin D3 receptor (human) inhibition; P11473; VDR-SRC2-3 peptide fluorescence polarization, 2 h; Potency, µM, inactives show max response, negative = inhibition, most hits filed as inhibitors; hit rate 0.93% among 400,000; AID 504847; also: potency is read from the fitted curve at half-maximal effect; % is scaled to controls: 0 for no effect and ±100 for the full control effect
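Signal is fluorescence polarization, reporting how far test compounds block the interaction of VDR with the SRC2-3 coregulator peptide after a 2 h room-temperature incubation.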
TSHR antag – blocks TSH signaling through the human TSH receptor; P16473; TSHR-expressing cells, TSH-stimulated cAMP HTRF, 2 h; hits give low values; activity change, negative = inhibition, % at 11.5 µM; hit rate 0.2% among 330,000; AID 504810;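 active = activity change below a set negative limit, meaning inhibition stronger than a set level, cut at about -70% in these data; inconclusive = activity change between two set negative limits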; also: % is scaled to controls: 0 for no effect and ±100 for the full control effect
Target sequence (P16473 whole entry, looked up): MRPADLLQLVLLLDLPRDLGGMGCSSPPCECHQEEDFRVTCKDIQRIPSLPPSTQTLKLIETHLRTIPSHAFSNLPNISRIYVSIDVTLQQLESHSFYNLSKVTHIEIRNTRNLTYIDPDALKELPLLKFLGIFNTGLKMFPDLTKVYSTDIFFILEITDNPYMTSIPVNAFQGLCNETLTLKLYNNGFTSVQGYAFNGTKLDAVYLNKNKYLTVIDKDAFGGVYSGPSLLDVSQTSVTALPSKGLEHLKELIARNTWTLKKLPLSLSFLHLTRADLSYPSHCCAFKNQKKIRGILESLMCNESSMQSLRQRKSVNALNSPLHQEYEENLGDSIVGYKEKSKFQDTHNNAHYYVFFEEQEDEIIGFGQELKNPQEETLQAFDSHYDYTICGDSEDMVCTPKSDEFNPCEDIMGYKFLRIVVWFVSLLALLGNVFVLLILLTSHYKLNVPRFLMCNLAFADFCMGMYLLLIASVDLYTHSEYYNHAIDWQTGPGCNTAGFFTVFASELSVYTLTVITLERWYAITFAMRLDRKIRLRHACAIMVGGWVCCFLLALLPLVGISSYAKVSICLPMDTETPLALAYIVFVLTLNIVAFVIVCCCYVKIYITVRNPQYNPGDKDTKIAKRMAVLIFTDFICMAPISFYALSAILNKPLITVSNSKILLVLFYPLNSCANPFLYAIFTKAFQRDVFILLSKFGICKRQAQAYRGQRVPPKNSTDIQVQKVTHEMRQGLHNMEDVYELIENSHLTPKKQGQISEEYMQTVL
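TSHR-expressing cells, 200/well, pre-treated with compound, then stimulated with EC80 TSH (4nM final) for 2 hours at 37 deg C. cAMP measured by competitive HTRF: anti-cAMP cryptate antibody in lysis buffer plus cAMP-d2, read after 30 minutes at room temperature.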
PTAP TSG101 blk – blocks PTAP/TSG101 interaction to inhibit HIV-1 budding; Q99816; Fluorescence polarization, FITC-PTAP peptide / Tsg101 binding; Potency, µM (highest dose often 115 µM), without a hit: top-dose activity change, negative = inhibition, usual class: inhibitors; 340,000 tested, under 10 active; AID 493005; active = well fitted inhibition curve with a large enough effect in the main read-out, with a control signal flat, not every such curve was filed as active; inconclusive = small, poorly fitted or top-dose-only effect, or effect the other way, or a change in a side signal; inactive = no such curve, though single readings can be large or run the other way; also: potency is read from the fitted curve at half-maximal effect; % of control where 0% means no effect
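Steps: Tsg101 binding domain dispensed (10 uM final), compounds pinned in DMSO, FITC-labeled PTAP-motif peptide added (50 nM final); after 20 min binding at room temperature, polarization measured.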
Numbers without * were called inactive; ? = inconclusive; nt = no result shown; ! = not active in a repeat. In the library only some 3.1% were active in any assay of this set; here they are far more common. Unless noted, calls follow the shape of the dose curve; as a rule, active = well fitted curve in the direction sought with a large enough effect; inconclusive = small, poorly fitted or top-dose-only effect, or another doubt; inactive = no such curve, though single readings can be large; an effect the other way counts as inactive or inconclusive.

SMILES	PLK1 PBD inh	uPA surface inh	VDR inhibitor	TSHR antag	PTAP TSG101 blk
N#Cc1ccc(C23OCCN2CCn2c3c3ccccc3[n+]2[O-])cc1 (stereo not drawn)	-1%	2.2µM*	10%	2	1%
CC(C)c1ccc(NC(=O)C2Cc3c(-c4ccc5c(c4)OCO5)ccnc3O2)cc1 (stereo not drawn)	6%	nt	nt	nt	nt
c1ccc(Cc2nn3c(Cn4nnc5ccccc54)nnc3s2)cc1	8.4µM*	nt	89µM*	-2	-7%
COC(=O)c1sc2cccc(F)c2c1S(=O)(=O)NCc1ccccc1Cl	nt	nt	2%	nt	nt
Cc1c(C(=O)N2CCOCC2)c(S(=O)(=O)Nc2cccc(Br)c2)c(C)n1C	27µM*	-1%	-21%	13	2%
Cc1ccc(C(=O)c2c3ccccc3[n+]([O-])n2CCC(N)=O)cc1	-10%	18%	8%	0	-1%
c1ccc(CNc2nc(-c3ccoc3)nc3ccccc23)cc1	nt	nt	32µM*	nt	nt
COC(=O)CN=Cc1c(C)[nH]n(-c2ccccc2)c1=O	0%	5%	14%	3	-1%
COc1ccc(-c2csc(NC(C)=O)n2)cc1OC	27µM*	-4%	?	8	-6%
COc1ccc(CNC(=O)c2ccc3c(c2)N(Cc2ccccc2C)C(=O)c2ccccc2S3=O)cc1 (stereo not drawn)	nt	nt	12%	nt	nt
COc1ccccc1CNC(=O)c1oc2c(c1C)-c1nn(Cc3ccc(Cl)cc3)cc1CC2	nt	nt	-4%	nt	nt
CC(=O)N1CCN(c2ccc(NCc3ccco3)cc2)CC1	nt	4.5µM*	-13%	-11	0%
CCOC(=O)CSc1cccc2cccnc12	13µM*	-14%	-22%	4	-5%
Cc1cc(C)c2c(N)c(C(=O)Nc3ccccc3Br)sc2n1	-5%	5%	63%	-5	-1%
COc1ccc(C(=O)NCCSc2ccccc2)cc1OC	3.4µM*	0%	35µM*	-2	2%
Oc1ccc(/C=N/Nc2ccnc3cc(Cl)ccc23)cc1O	-12%	-8%	-7%	3	-4%
CC1=C(C#N)c2nc(N)c(C#N)c(C)c2/C1=C\c1ccc(C)cc1	nt	nt	nt	43	nt
C(#Cc1ccc2c(c1)COc1c3ccccc3nn1-2)c1ccccc1	-6%	-10%	-14%	-33	nt
COc1cccc(C(=O)N2c3cc(C)ccc3C(C)(c3ccccc3)CC2(C)C)c1 (stereo not drawn)	nt	nt	-14%	nt	nt
C=C1C(=O)c2sccc2C(c2ccc(OC)c(OC)c2)C1COC(C)=O (stereo not drawn)	27µM*	-8%	?	nt	-3%
O=C1C(Cl)=C(N2CCC(C(=O)O)CC2)C(=O)c2ccccc21	?	?	?	7	-1%
Cn1cc([N+](=O)[O-])c(C(=O)Nc2cc(Oc3ccccc3)cc([N+](=O)[O-])c2)n1	-15%	-8%	-10%	-26	-2%
O=C(O)CCC(=O)Nc1ccccc1Oc1ccccc1	27µM*	3%	79µM*	4	-2%
O=C(Nc1ccc2c(c1)CCC2)c1ccc(Cl)nc1	0%	-25%	5%	-11	0%
Cc1ccc(-c2ccc(CN3C(C(C)C)C(=O)N(Cc4cn(Cc5ccco5)nn4)CCS3(=O)=O)cc2)cc1 (stereo not drawn)	-10%	nt	nt	nt	nt
SMILES	PLK1 PBD inh	uPA surface inh	VDR inhibitor	TSHR antag	PTAP TSG101 blk
Cc1ccc(NC(=S)c2ccncc2)c(C)c1	-4%	?	35µM*	3	0%
CC1CC(C)CN(C(=O)COC(=O)Cc2ccc(Br)cc2)C1 (stereo not drawn)	30µM*	4%	-13%	-11	1%
COc1ccccc1CNC(=O)c1cc(C)nn1-c1ccccc1	-4%	5%	15%	-4	0%
Cc1cc(C)nc(SSc2nc(C)cc(C)n2)n1	1.9µM*	3%	7.1µM*	-11	1%
Cc1c(Br)c([N+](=O)[O-])nn1CC(=O)Nc1sc2c(c1C(=O)OC(C)C)CCCC2	19µM*	1%	-20%	-4	-1%
CCOC(=O)/C(C#N)=C/c1cc2ccccc2nc1N1CCOCC1	0%	-10%	-11%	-2	-3%
O=C(CSc1ncc(C(F)(F)F)cc1Cl)N1CCNC1=O	27µM*	-14%	-12%	nt	-6%
c1ccc2c(c1)OCC(c1nn3c(Cn4nnc5ccccc54)nnc3s1)O2 (stereo not drawn)	24µM*	nt	?	-2	-7%
O=C(c1cccc(Br)c1)N1CCN(c2cnn(-c3ccccc3)c(=O)c2Cl)CC1	7%	0%	-1%	-11	0%
COc1ccc(-c2cc(C(=O)N/N=C(\C)c3cccnc3)c3ccccc3n2)cc1	-1%	8.9µM*	-11%	-13	nt
